From PubChem
Only some compounds are listed: those with a hit (about 9.3% of all), similar ones and a draw of the others.
ELG1 repair inh: blocks ELG1-dependent DNA repair in HEK293T cells | 2.3% of 330,000 active | AID 504467 | Potency, µM (doses to about 46.1 µM), without a hit: top-dose activity change, negative = inhibition, usual class: inhibitors | HEK293T ELG1-luciferase reporter, luminescence, 16 h; DNA damage induced by 5-fluorouridine; also: % is scaled to controls: 0 for no effect and ±100 for the full control effect; nearly all actives have a fitted effect of over 55% in size
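Reporter activity after DNA damage by 5-fluorouridine is monitored. Compound-treated cells incubate 16 hr at 37 °C, then ONE-Glo is added for 30 min before luminescence reading.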
SMN2 splice up: enhancers of SMN2 splice variant expression; 2.8% of 210,000 active; HEK293 SMN2-luciferase splicing reporter, luminescence, 30-36 h; Potency, µM (titrated, usually from 46.1 µM), without a hit: at the highest dose activity change, positive = activation, hits mostly activators; also: % of control where 0% means no effect; nearly all actives have a fitted effect of over 55% in size
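HEK293 cells carry an SMN2 minigene-luciferase reporter in which exon 7 inclusion puts luciferase in frame. Cells were seeded at 2000 cells/well, attached for 10-12 hours, then exposed to compounds for 30-36 hours at 37C before ONE-Glo luminescence.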
NPC1 promoter act: NPC1 promoter activation; Huh7 NPC1 promoter luciferase reporter, 24 h; Potency, µM (series often up to 9.22 µM), for the others: at the highest dose activation, actives largely listed as activators; 2.4% of 320,000 active; also: % of control where 0% means no effect; nearly all actives have a fitted effect of over 60% in size
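NPC1 promoter–luciferase Huh7 cells; 24 h compound; luminescence.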
FLuc counter: firefly luciferase modulation, counter-screen for miR-21 project | 6.9% of 360,000 active | purified FLuc, Km substrates, luminescence inhibition | AID 588342 | Potency, µM (top dose mostly 57.5 µM), for the others: at the top dose activity change, negative = inhibition, actives largely listed as inhibitors;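 also: plate controls were vehicle for no effect and reference inhibitor for full effect; nearly all actives have a fitted effect of over 55% in size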
Target sequence (P08659 whole entry, looked up): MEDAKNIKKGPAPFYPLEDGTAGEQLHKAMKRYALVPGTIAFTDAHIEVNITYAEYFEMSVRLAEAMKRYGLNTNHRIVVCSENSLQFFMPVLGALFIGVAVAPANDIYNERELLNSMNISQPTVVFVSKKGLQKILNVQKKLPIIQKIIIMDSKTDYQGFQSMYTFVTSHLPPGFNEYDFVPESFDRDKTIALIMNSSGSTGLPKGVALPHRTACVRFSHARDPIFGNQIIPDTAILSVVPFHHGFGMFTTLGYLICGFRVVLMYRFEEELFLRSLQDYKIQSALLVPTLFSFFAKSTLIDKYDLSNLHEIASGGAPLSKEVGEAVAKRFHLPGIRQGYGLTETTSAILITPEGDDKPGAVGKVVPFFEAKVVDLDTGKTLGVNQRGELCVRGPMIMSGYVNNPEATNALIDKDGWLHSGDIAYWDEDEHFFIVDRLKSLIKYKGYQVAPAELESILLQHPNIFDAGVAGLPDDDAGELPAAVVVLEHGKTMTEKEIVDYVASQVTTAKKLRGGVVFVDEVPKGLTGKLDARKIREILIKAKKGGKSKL
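Purified P. pyralis luciferase (10nM final) with 10uM D-luciferin and 10uM ATP (Km levels) in 50mM Tris acetate pH 7.5, 10mM Mg acetate, 0.01% Tween-20, 0.05% BSA; qHTS 6-point titration, ~60 µM downward; luminescence read.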
ELG1 genotoxic: induces genotoxicity in HEK293T cells with luciferase-tagged ELG1; 1.3% of 330,000 active; Potency, µM (highest dose often 46 µM), inactives show at the highest dose activity change, positive = activation, actives largely listed as activators; HEK293T ELG1-luciferase reporter, luminescence, 16 h; also: % of control where 0% means no effect; nearly all actives have a fitted effect of over 60% in size
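HEK293T cells expressing luciferase-tagged ELG1 were treated with compound or DMSO for 16 hr at 37°C. Luciferase activity was then read after 30 min with ONE-Glo at room temperature; rising signal flags genetic stress.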
Rab9 promoter act: Rab9 promoter activation; 2.8% of 320,000 active; Huh7 Rab9 promoter-luciferase reporter, luminescence, 24 h; Potency, µM (series often up to 9.22 µM), without a hit: at the highest dose activation, negative = inhibition, most hits filed as activators; also: % of control where 0% means no effect; nearly all actives have a fitted effect of over 60% in size
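Using Huh7 cells stably transfected with Rab9 promoter–luciferase, compounds were incubated 24 h at 37 °C, 5% CO2; luciferase luminescence was read 10 min after reagent addition.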
Active calls of the source: *; ? = inconclusive; nt = no result given. Calls follow the shape of the dose curve; as a rule, active = well fitted curve in the direction sought with a large enough effect; inconclusive = small, poorly fitted or top-dose-only effect, or another doubt; inactive = no such curve, though single readings can be large; an effect the other way counts as inactive or inconclusive. Potency is read from the fitted curve at half-maximal effect.

SMILES	ELG1 repair inh	SMN2 splice up	NPC1 promoter act	FLuc counter	ELG1 genotoxic	Rab9 promoter act
CC(C)C(OC(=O)CN1C(=O)c2ccccc2C1=O)C(=O)NC1CCCC1 (configuration not stated)	6.2%	nt	-0.2%	1.0%	1.3%	14.0%
COc1ccc(-n2c(SCC(=O)Nc3ccc(NC(C)=O)cc3)nc3c([nH]c4ccccc43)c2=O)cc1OC	-9.8%	nt	8.6%	-5.7%	13.1%	6.0%
O=c1oc2ccc3ccccc3c2cc1-c1nnc(Nc2ccccc2F)s1	nt	0.9%	nt	-1.5%	nt	nt
CN(C)c1ccc(-c2nc(N(C)Cc3ccco3)c3ccccc3n2)cc1	nt	10µM*	nt	nt	nt	nt
O=C(NCCCn1ccnc1)c1sc2cccc(F)c2c1Cl	4.2%	-11.9%	-3.2%	-9.2%	15.8%	-1.2%
CC(C)Oc1ccc(C(=O)OCC(=O)NCCNC(=O)COC(=O)c2ccc(OC(C)C)cc2)cc1	?	nt	2.8%	-1.2%	-9.7%	2.4%
O=C(NCCN1CCOCC1)c1cc(-c2ccccc2)on1	?	-3.1%	14.4%	-2.9%	18.4µM*	20.0%
O=C(CSc1nnc(-c2ccccn2)o1)Nc1ccccc1F	?	nt	0.447µM*	1.7%	?	0.794µM*
N#C/C(=C\c1ccc(-c2cc(Cl)ccc2Cl)o1)C(=O)Nc1ccccc1C(=O)O	nt	-1.1%	nt	4.26µM*	nt	nt
Clc1ccccc1/C=C/c1nc(-c2ccccn2)no1	?	nt	0.224µM*	0.107µM*	?	?
O=C(/C=C/c1ccccc1Cl)Nc1ccccc1	?	nt	?	0.757µM*	?	0.447µM*
Cc1cc(Br)ccc1OCC(=O)NC1CCCC1	19.8%	nt	-6.6%	?	?	-5.7%
COc1ccc2oc(C(=O)Nc3cccc(S(=O)(=O)N4CCOCC4)c3)c(C)c2c1	?	nt	1.8%	6.01µM*	-5.5%	0.9%
CCn1c(SCC(=O)Nc2ccc3c(c2)oc2ccccc23)nnc1-c1ccc(N)cc1	-9.1%	-12.9%	-5.0%	2.69µM*	-9.2%	3.6%
CCC(C)C(=O)Nc1nnc(-c2cccs2)s1 (configuration not stated)	?	5.8%	?	?	?	3.55µM*
COc1ccc(S(=O)(=O)NCCc2sc(-c3cccnc3)nc2C)c(F)c1	nt	nt	nt	-0.7%	nt	nt
Cc1c(C(=O)N2CCC(C)CC2)c(S(=O)(=O)NCc2ccc(Cl)cc2)c(C)n1C	nt	nt	nt	4.5%	nt	nt
COc1cc(/C=N/Nc2nncc3ccccc23)cc(OC)c1OC	?	nt	1.58µM*	8.49µM*	?	?
Cc1ccc(NC(=O)CSC2=NN3CCCC(=O)N=C3S2)cc1Cl	9.2%	nt	-1.5%	-2.2%	-2.5%	-9.6%
Cc1cccc(C(=O)Nc2ccc(NC(=O)c3ccccc3)cc2)c1	-15.3%	nt	-0.6%	23.9µM*	-6.2%	-0.9%
COc1ccc(-n2c(-c3ccc(Br)cc3)c[n+]3c2CCc2ccccc2-3)cc1	?	-72.4%	-16.0%	5.0%	-7.5%	-23.8%
CCCN(CCC)S(=O)(=O)c1cccc(C(=O)Nc2ccc3c(c2)OCO3)c1	?	-9.4%	-1.1%	-10.8%	-11.4%	-3.9%
O=c1cc(-c2ccc(Cl)cc2)oc(=O)[nH]1	0.0%	nt	-3.2%	16.9µM*	-0.9%	-0.4%
CN(Cc1nccn1C)C(=O)C1CCC(=O)N(Cc2cccc(C(F)(F)F)c2)C1 (configuration not stated)	9.4%	nt	-3.6%	-0.4%	0.0%	-3.8%
Cc1ccc(-c2cc(C(=O)N/N=C/c3ccccc3O)n[nH]2)o1	19.5%	nt	2.5%	?	?	-1.2%
SMILES	ELG1 repair inh	SMN2 splice up	NPC1 promoter act	FLuc counter	ELG1 genotoxic	Rab9 promoter act
COc1cccc(-c2cc(C(=O)Nc3cccnc3)no2)c1	?	-8.0%	-1.8%	1.35µM*	?	-1.4%
CC1(C)C2CCC1(C)C(NCC(O)COc1ccc(C#N)cc1)C2 (configuration not stated)	-12.2%	nt	-1.3%	1.6%	-3.5%	-1.1%
CCOC(=O)c1ccc(NC(=O)CCc2nc(-c3ccccc3)no2)cc1	25.9µM*	nt	-1.3%	-11.1%	-10.4%	-12.9%
Cc1ccc(N=Nc2c(O)[nH]c3ccc(F)cc23)cc1	?	nt	3.16µM*	?	?	2.82µM*
O=C(CN1C(=O)NC2(CCCCC2)C1=O)Nc1ccc(Cl)c(S(=O)(=O)N2CCOCC2)c1	?	nt	-0.7%	3.7%	-1.9%	-3.0%
CC(C)CN(C(=O)COC(=O)CCc1c[nH]c2ccccc12)c1c(N)n(Cc2ccccc2)c(=O)[nH]c1=O	-11.3%	nt	-4.4%	4.9%	0.5%	-6.6%
Cc1cc(N2CCN(C)CC2)nc2ccc(NC(=O)CCC(=O)N3CCN(c4ccc([N+](=O)[O-])cc4)CC3)cc12	?	nt	-3.5%	-9.2%	-3.3%	-18.1%
COc1ccc(C)cc1Nc1nc(N)c2ccccc2n1	9.7%	nt	3.6%	?	-3.1%	0.4%
CCOc1ccc(-c2nn[nH]n2)cc1	?	27.5%	10.2%	10.7µM*	2.7%	-4.4%
Cc1ccc(CSc2nc3ccncc3n2CC(=O)Nc2cc(C)cc(C)c2)cc1	?	?	28.4%	1.51µM*	?	?
COc1cc(Cl)c(C)cc1NC(=O)c1cccc(OC)c1OC	0.0%	?	?	6.75µM*	18.2%	?
O=c1oc(-c2ccc(Br)o2)nc2ccccc12	?	?	18.8%	?	?	19.6%
CCCCOc1cccc(-c2nnc(N)s2)c1	?	?	3.4%	?	?	9.3%
COCC(C)NC(=O)CSc1nc2cc(S(=O)(=O)N3CCCCC3)ccc2o1 (configuration not stated)	-0.7%	nt	0.2%	-5.9%	-1.2%	-0.2%
Cc1ccccc1NC(=O)c1ccc2c(c1)C(=O)N(CC(C)C)C2=O	-10.6%	nt	-4.5%	-7.7%	1.5%	4.5%
COc1ccc(C(=O)Sc2ccc(C)cc2)cc1OC	0.0%	17.4%	-4.0%	6.75µM*	-9.4%	-6.5%
CCn1nc(C(=O)Nc2cc(Cl)ccc2-n2cncn2)c2ccccc2c1=O	6.1%	nt	0.2%	2.5%	-2.6%	-2.6%
O=C(Cc1csc(NC(=O)Nc2cccc(Cl)c2)n1)NCc1cccnc1	-28.5%	nt	11.2%	6.75µM*	-8.3%	13.9%
Cn1ccs/c1=N\C(=O)Nc1cccc(Cl)c1	?	nt	0.891µM*	7.57µM*	5.17µM*	0.708µM*
O=C(O)c1ccc(N=Nc2c(O)[nH]c3ccc(Br)cc23)cc1	?	nt	1.26µM*	10.7µM*	18.3µM*	?
CC(C)N=C(NS(=O)(=O)c1ccccc1)C(Cl)(Cl)Cl	5.17µM*	?	-7.9%	3.0%	-13.6%	-17.9%
